Test results from PubChem BioAssay (NCI).
Compounds without any hit were thinned out: in the full panel of roughly 79,000, 15% have a hit. Calls of active or inactive are those of the source. Rule as the data show it: active = growth inhibition above about 70%; inactive = the rest.

Assay: NCI Yeast Anticancer Drug Screen. Data for the mgt1 strain (AID 153)
Conditions: S. cerevisiae mgt1 mutant growth inhibition; at 100.0 µM; active compounds read high
Procedure, shortened: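 Read-out: yeast growth inhibition vs vehicle control. Strain mgt1, drawn from a panel altered in DNA damage repair or cell cycle control.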

| SMILES | growth inhibition |
| --- | --- |
| CCOP(=O)(OCC)C(Cc1ccccc1)N=C(c1ccccc1)c1ccccc1 (centres undefined) | 98% (active) |
| CCc1ncnc2cc(OCC3CO3)c(OC)cc12 (centres undefined) | 48% (inactive) |
| CCOC(=O)[C@H]1Nc2ccccc2C2c3ccccc3CC21 (some centres undefined) | 65% (inactive) |
| O=CNc1ccc2c(c1)C(=O)c1ccccc1-2 | 97% (active) |
| CCOc1ccc2c(c1)c(CC(=O)O)cn2C | 51% (inactive) |
| OC1CSCCCSCCSCCCSC1 | -29% (inactive) |
| N#Cc1c(N)[nH]c2ccc(Sc3ccccc3)cc12 | 97% (active) |
| Cc1ccc(-c2ccc(Nc3c4ccccc4nc4ccccc34)cc2)cn1 | 95% (active) |
| c1ccc2c(c1)NC(NC1Nc3ccccc3N1)N2 | 10% (inactive) |
| OC(COc1cccc2ccccc12)CN1CCOCC1 (centres undefined) | 55% (inactive) |
| CCC/C(Cl)=N\OC(=O)Nc1ccc(Br)cc1 | 99% (active) |
| COc1ccc(/C=C2\SC(=S)N(/C=C/c3nc4ccccc4[nH]c3=O)C2=O)cc1OC | 94% (active) |
| O=C(NNc1ccnc2cc(Cl)ccc12)/C(=C\c1ccccc1Cl)NC(=O)c1ccccc1 | 62% (inactive) |
| CSC1=NNC(SC)=NN1 | 99% (active) |
| Cc1c(C2=C(Br)C(=O)N(C)C2=O)c(=O)n(C)c(=O)n1C | 91% (active) |
| NCCNc1ccc(NCCN)c2c1C(=O)c1c(O)ccc(O)c1C2=O | 66% (inactive) |
| Cn1c(=O)c(-c2ccccc2)c(N=[N+]=[N-])c2ccccc21 | 89% (active) |
| CCCCCCCCCCCCCCCCCCOCC(O)COP(=O)(O)OCC1OC(n2cc(F)c(=O)[nH]c2=O)CC1O (centres undefined) | 98% (active) |
| CCS(=O)(=O)c1ccc(/C=C/C=N/NC(=S)NCC(C)C)cc1 | 44% (inactive) |
| CCC(=O)Oc1c(Cl)cc(Cl)c2ccccc12 | 28% (inactive) |

| SMILES | growth inhibition |
| --- | --- |
| COc1cc2c3c(cccc3c1)C(=O)N(CCN(C)C)C2=O | -7% (inactive) |
| CN(C)c1ccc(C(C#N)=C(C#N)C#N)cc1 | 10% (inactive) |
| O=C(CCCN1CCC2(CC1)CC(=O)N(N1CCCCCC1)C2=O)c1ccc(F)cc1 | 89% (active) |
| O=C1C2C(C(=O)N1c1ccc(OCc3ccccc3)cc1)C1c3ccccc3C2C2CCCCN21 (centres undefined) | 95% (active) |
| CCN(CC)CCC(=O)c1ccc(Oc2ccc(F)cc2)cc1 | 94% (active) |
| O=Nc1c(NO)ccc2nn(-c3ccccc3)nc12 | 99% (active) |
| CC(=O)SCCC[Si](C)(C)CCCSC(C)=O | 39% (inactive) |
| O=C(O)C1CCCCC1c1c2ccc(=O)c(O)c-2oc2c(O)c(O)ccc12 (centres undefined) | 86% (active) |
| Cc1ccc(NN(NC(=O)OC(C)C)C(=O)OC(C)C)cc1 | 13% (inactive) |
| O=C1c2ccccc2C(=O)c2cc(CBr)ccc21 | 68% (inactive) |
| Cc1c(C(Cc2ccccc2N(C)C(=O)/C=C\C(=O)O)c2c[nH]c3ccccc23)c2ccccc2n1C (centres undefined) | 65% (inactive) |
| CC(C)/C(Cl)=N\OC(=O)Nc1ccc(F)cc1 | 99% (active) |
| O=C1OC(=O)C2CCCC3CCCC1C32 (centres undefined) | 96% (active) |
| CCOC(=O)C(NC(=O)c1ccccc1)(N1CCN(c2cc3c(cc2F)c(=O)c(C(=O)O)cn3C2CC2)CC1)C(F)(F)F (centres undefined) | 2% (inactive) |
| COc1ccc(NC(=S)N/N=C(\c2ccccc2)c2ccccn2)cc1 | 95% (active) |
| C=CCC1=C(C)C(OC(=O)/C=C/c2ccccc2)CC1=O (centres undefined) | 29% (inactive) |
| NNc1c(F)c(F)cc(F)c1F | 7% (inactive) |
| COP(=O)(OC)/C(=C\C1=CN(C(c2ccccc2)(c2ccccc2)c2ccccc2)CN1)NC=O | 96% (active) |
| COC(=O)c1cc(-c2ccc(C)cc2)[nH]c(=O)c1C#N | 0% (inactive) |
